# Reference: PubChem BioAssay AID1851 (National Center for Advancing Translational Sciences (NCATS), 2009)
# Hit rate of the full screen: of about 16,000 compounds, about 5,800 (36%) were called active. Another 23% or so got no clear call; they are omitted. The list shows a part of the results. Values without a mark were called inactive. Calls follow the shape of the dose curve; as a rule, active = well fitted curve in the direction sought with a large enough effect; inconclusive = small, poorly fitted or top-dose-only effect, or effect the other way; inactive = no such curve, though single readings can be large or run the other way.
# Target: Cytochrome P450 2C19 (Homo sapiens) (UniProt P33261)
# Sequence (P33261 whole entry, looked up): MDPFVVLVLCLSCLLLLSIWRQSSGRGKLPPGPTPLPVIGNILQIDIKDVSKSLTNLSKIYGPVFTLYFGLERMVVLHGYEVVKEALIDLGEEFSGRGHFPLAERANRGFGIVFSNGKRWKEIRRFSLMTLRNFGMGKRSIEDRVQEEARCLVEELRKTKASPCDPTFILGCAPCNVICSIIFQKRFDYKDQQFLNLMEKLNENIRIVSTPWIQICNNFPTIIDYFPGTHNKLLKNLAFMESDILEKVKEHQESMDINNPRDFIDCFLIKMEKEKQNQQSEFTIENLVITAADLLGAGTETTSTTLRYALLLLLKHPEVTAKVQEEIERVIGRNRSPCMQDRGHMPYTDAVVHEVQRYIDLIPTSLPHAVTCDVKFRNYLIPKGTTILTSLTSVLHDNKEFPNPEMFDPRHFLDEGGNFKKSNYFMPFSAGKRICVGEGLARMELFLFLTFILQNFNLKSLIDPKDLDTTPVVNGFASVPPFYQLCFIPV
# Experiment: Cytochrome panel assay with activity outcomes
# Settings: recombinant CYP, pro-luciferin dealkylation, luminescence, p450-cyp2c19; series mostly up to 57.1 µM; activity, negative = inhibition: at the top concentration
# % is scaled to controls: 0 for no effect and ±100 for the full control effect.
Compound,"activity, negative = inhibition",AC50
CN(C)CCNc1oc(COc2ccc(Cl)cc2Cl)nc1C#N,0.262%,–
COc1ccccc1N/C(=N/S(=O)(=O)c1ccc(C)cc1)c1ccc(Cl)cc1,–,4.47 µM (active)
CCOC(=O)O[C@]1(C(=O)COC(=O)CC)CC[C@@H]2[C@@H]3CCC4=CC(=O)C=C[C@@]4(C)[C@H]3[C@H](O)C[C@]21C,-33.4% [at 25.6 µM],–
O=c1c(-c2cccs2)nc2cnc(Nc3ccccc3)nc2n1C[C@H]1CCCO1,-17.3%,–
CN(C)CCC=C1c2ccccc2CCc2ccccc21,-32.5%,–
CN(C)C(=O)c1ccc(-c2cncnc2NCCc2cnc[nH]2)cc1,–,10 µM (active)
CCc1ccccc1NC(=O)C(C)n1nc([N+](=O)[O-])c(Br)c1C (stereo unspecified),–,2.51 µM (active)
Cn1cccc1C(=O)N1CCC2(CC1)CCN(c1ccc(-c3ccccc3)cc1)CC2,9.67%,–
COc1ccc(/C=N/NC(=O)c2cc(-c3ccc(C)cc3C)nc3ccccc23)cc1COC(C)=O,-34.6%,–
CC(=O)NS(=O)(=O)c1ccc(NC(=O)NC2CCCCC2)cc1,-8.77%,–
COc1ncc2nc(-c3cn(C)c4ccccc34)c(=O)n(CCC#N)c2n1,4.22%,–
Cc1ccc2c(c1)N(CCC(=O)NCC1CCCO1)C(=O)CO2 (stereo unspecified),-24%,–
CC(C)CC1NC(=S)N(C2CCCCC2)C1=O (stereo unspecified),–,7.94 µM (active)
CCOC(=O)C1=C(CSc2nc(-c3ccccc3)ccc2C#N)OC(N)=C(C#N)C1c1ccc(OC)cc1 (stereo unspecified),–,2.82 µM (active)
COc1cc(O)oc1C=Nc1ccc(Cl)cc1,–,6.31 µM (active)
Cn1cnc2c(NCc3ccccc3)nc(NCCO)nc21,0.577%,–
Cc1ccc(NCCC(=O)c2ccc(Cl)cc2)cc1C,–,1.26 µM (active)
O=C(c1cnccn1)N1CCC2(CCCN(Cc3nccs3)C2)CC1,–,15.8 µM (active)
O=C1NC(O)=NC1(c1ccccc1)c1ccccc1,-20.5%,–
O=c1c(-c2nc3ccccc3s2)cccn1Cc1ccccc1,–,2 µM (active)
CCOc1ccc(NC(=O)CCNS(=O)(=O)c2ccc3c(c2)c(=O)n(C)c(=O)n3C)cc1,-24.2%,–
CCCC[C@@H]1C[C@H]1C(NC(=O)c1ccccc1)c1ccccc1C(F)(F)F (stereo partly specified),–,0.501 µM (active)
Cn1c(=O)c(-c2ccccc2)nc2cncnc21,-11.3%,–
OCCNCCCOc1cccc(Cl)c1Cl,–,3.98 µM (active)
O=C(Nc1nccs1)C1Cc2ccccc2CN1S(=O)(=O)c1ccc(F)cc1 (stereo unspecified),–,0.891 µM (active)
O=C(c1ccco1)N1CCN(c2cc(=O)n(C3CCCCC3)c(=O)[nH]2)CC1,-38.6%,–

Compound,"activity, negative = inhibition",AC50
NC(=O)CSc1nc2sc(-c3ccccc3)cc2c(=O)n1N,–,15.8 µM (active)
COc1ccccc1CN1CCCC2(CCN(C(=O)c3ccco3)CC2)C1,8.58%,–
CC(C)(C)NC(=O)Cn1cnc([N+](=O)[O-])n1,-15.5%,–
Nc1nc(SCCc2ccccc2)c2[nH]cnc2n1,–,0.631 µM (active)
NC(=O)CCCC1=NS(=O)(=O)c2ccccc2N1,-11.7%,–
COc1cccc(Cn2c(=O)c(CCc3ccccc3)nc3cnc(N(C)C)nc32)c1,–,0.794 µM (active)
Clc1ccc2c(NCCNC3CCCCC3)ccnc2c1,41% [at 11.4 µM],–
Nc1nc(Cl)cc(N2CCOCC2)n1,-18.1%,–
COc1ccccc1NC(=O)c1nc[nH]c1C(=O)Nc1ccccc1OC,8.16%,–
CCOc1cc(CNCCO)cc(Br)c1OCc1ccccc1Cl,–,7.08 µM (active)
CC(=O)NN1C(=O)c2ccc(Oc3cccc([N+](=O)[O-])c3)cc2C1=O,–,11.2 µM (active)
COc1cc2nc(SCc3ccc(Cl)cc3Cl)n(Cc3cccs3)c(=N)c2cc1OC,–,2.51 µM (active)
CN(C)c1ccc(-c2cc(NCc3ccccc3)ncn2)cc1,-21.1%,–
NS(=O)(=O)c1ccc(NC(=O)Nc2cccc3ccccc23)cc1,2.76% [at 11.4 µM],–
COc1ccc(C(=O)N2CCC[C@@]3(CCN(Cc4ccccc4)C3)C2)cc1,-23.1%,–
O=C(c1cc(C(F)(F)F)cc(C(F)(F)F)c1)N1CCC[C@@]2(CCN(c3ncccn3)C2)C1,3.94%,–
CCC(CC)C(=O)Nc1ccc(C)c(O)c1,–,14.1 µM (active)
COc1cccc(-c2nc(NCc3ccccc3OC)c3ccccc3n2)c1,–,7.94 µM (active)
NS(=O)(=O)c1ccc(N=Nc2ncccc2O)cc1,-17% [at 11.4 µM],–
C/C(=N\NC(=S)Nc1ccc(F)cc1)C1CC1,–,0.562 µM (active)
OC1CC2CC[C@H](C1)N2CCCN1c2ccccc2Sc2ccc(Cl)cc21 (stereo partly specified),-19.5% [at 11.4 µM],–
CCN1CCCC1CNC(=O)C(=O)Nc1ccccc1OC (stereo unspecified),–,inactive
COCCn1c(=O)c(-c2cccc(C#N)c2)nc2cnc(N3CCN(C)CC3)nc21,3.31%,–
C=CCn1c(SCc2ccccc2)nc2scc(-c3ccc(C)o3)c2c1=O,-28.8%,–
CC(=O)C1=NOC(CNC(=O)c2c(-c3ccccc3Cl)noc2C)C1 (stereo unspecified),–,11.2 µM (active)
C=CCn1cc(Cl)c(=O)n(CC=C)c1=O,-27.6%,–

Compound,"activity, negative = inhibition",AC50
COc1ccccc1CNCCCCCCNCCCCCCCCNCCCCCCNCc1ccccc1OC,11.8%,–
Cc1cc(NC(=O)CCC(=O)N(CC2CCCO2)C(C(=O)NC2CCCC2)c2cccnc2)no1 (stereo unspecified),-30%,–
CCOc1cc(/C=C2\C(=O)N(Cc3ccc(C)cc3)C(C)=C2C(=O)OC)ccc1O,–,3.98 µM (active)
O=C(C1CCN(S(=O)(=O)c2cccc3nsnc23)CC1)N1CCc2ccccc21,–,14.1 µM (active)
CCOC(=O)c1c(NC(=O)CCc2ccc(CC)o2)sc(C)c1C,–,5.62 µM (active)
CN(C)c1ncc2nc(CCc3ccccc3)c(=O)n(CCC#N)c2n1,–,10 µM (active)
O=C(O)c1cc(N=Nc2ccc([N+](=O)[O-])cc2)ccc1O,-3.05% [at 11.4 µM],–
O=C(NC1CCCC1)c1cccnc1N1CCCCCC1,–,8.91 µM (active)
C[C@@H]1/C=C\CC(=O)OC[C@H](C)C(=O)N2CCC[C@@H]2C(=O)OC1,72.6% [at 11.4 µM],–
CCCCCOC(=O)c1c(N)n(CCOC)c2nc3ccccc3nc12,–,14.1 µM (active)
COC(=O)C/C=C\[C@@H](C)[C@@H](/C=N\OC[C@@H](O)[C@H]1O[C@H]2OC(C)(C)O[C@H]2[C@@H]1O)OC,-19.4% [at 11.4 µM],–
CC(C)CC(=O)N1CCN(Cc2cccc(F)c2)CC1,–,3.55 µM (active)
Nc1ncnc2c1ncn2CCCCC(=O)O,24.1% [at 11.4 µM],–
CCOC(=O)N1CCN(C(=O)CNS(=O)(=O)c2cccs2)CC1,–,8.91 µM (active)
FC(F)(F)c1ccc(N2CCN(c3cc(-c4ccccc4)nc4ncnn34)CC2)nc1,–,3.55 µM (active)
O=C(COc1ccccc1)Nc1cc(C(F)(F)F)ccc1N1CCCC1,–,5.01 µM (active)
COc1cc(Cl)c(CC(=O)c2c[nH]c3ccccc23)cc1OC,–,1 µM (active)
O=C(O)COc1c(Cl)cc(Cl)c2cccnc12,26% [at 11.4 µM],–
CCOC(=O)c1c(NC(=O)c2ccc(S(=O)(=O)N3CCOCC3)cc2)sc2c1CCN(C)C2,30.2%,–
COc1cccc(Cn2c(=O)c(-c3ccc(Cl)cc3)nc3cnc(N4CCNCC4)nc32)c1,–,25.1 µM (active)
O=C(c1cccc(F)c1)N1CCC2(CCCN(Cc3ccncc3)C2)CC1,–,10 µM (active)
COc1ccc(C(=O)[C@H](Br)[C@H](Br)C(=O)O)cc1,-1.07% [at 11.4 µM],–
O=C1c2ccccc2C(=O)C1c1ccccc1,-10.9% [at 25.6 µM],–
CCC/C=C(\CCC)C(NS(=O)(=O)c1ccc(C(F)(F)F)cc1)c1ccccc1 (stereo unspecified),–,0.398 µM (active)
CCC1(C)Cc2c(sc3nnn(CC(=O)Nc4ccc(C)cc4)c(=O)c23)CO1 (stereo unspecified),–,10 µM (active)
Cc1cc2ccccc2n1CCNC(=O)C1CCCC1,–,1.26 µM (active)

Compound,"activity, negative = inhibition",AC50
COc1ccc(-c2nc3cnc(Nc4ccccc4)nc3n(Cc3cccs3)c2=O)cc1,-32.2%,–
COc1ccc(NC(=O)N2CC[C@@]3(CCCN(C(=O)c4c(C)noc4C)C3)C2)cc1,49.9%,–
Cn1c(SCC(=O)N2CCN(S(=O)(=O)c3ccccc3)CC2)nc2ccccc21,–,15.8 µM (active)
CC1(C)[C@@H]2CC[C@@]1(CS(=O)(=O)Nc1ccccc1)C(=O)C2,–,2 µM (active)
CCOC(=O)c1c(C)nc2sc3c(=O)n(-c4ccc(C)cc4)cnc3c2c1-c1ccc(OC)cc1,–,1.26 µM (active)
COc1ccc(C(O)c2nccn2Cc2ccccc2)cc1 (stereo unspecified),–,5.01 µM (active)
CCOc1ccc(C2C(C(=O)O)c3ccccc3C(=O)N2CCN2CCOCC2)cc1 (stereo unspecified),2.08%,–
CCNc1ncc2nc(-c3cccs3)c(=O)n(C)c2n1,2.33%,–
O=C(CSc1nnc(CNc2ccccc2)o1)N1CCCc2ccccc21,–,4.47 µM (active)
O=[N+]([O-])c1ccc2nc(-c3ccc(Cl)cc3)n(OCc3ccccc3)c2c1,20.2%,–
CCOc1ccccc1NC(=O)C(=O)NCC1CCCN1CC (stereo unspecified),–,inactive
COCCCNC(=O)CN(c1ccc(OC)cc1)S(=O)(=O)c1ccc(NC(C)=O)cc1,–,15.8 µM (active)
COc1cc(O)c2c(O)c3c(c4c2c1[C@@]1(C4)C(C)=CCCC1(C)C)[C@H](O)[C@@]1(O)CC(=O)C(C(N)=O)=C(O)[C@]1(O)C3=O,–,2.51 µM (active)
COc1ccccc1CN1C(=O)c2ccncc2C1=O,–,14.1 µM (active)
COc1ccc(Oc2ncc3nc(-c4ccc(F)cc4)c(=O)n(Cc4cccs4)c3n2)cc1,-32%,–
O=C(CNc1cccc(Cl)c1)c1ccc(Cl)cc1,–,2 µM (active)
FC(F)(F)c1ccccc1-c1ccc2ncnc(NCc3cccs3)c2c1,–,3.16 µM (active)
COCCNC(=O)Cn1cnc2ccc(S(=O)(=O)N3CCC(C)CC3)cc2c1=O,-16.1%,–
CC(C)(C)C(=O)NC(Nc1cccc2cccnc12)C(Cl)(Cl)Cl (stereo unspecified),–,0.794 µM (active)
COCCn1c(=O)cnc2cnc(Oc3ccccc3)nc21,–,10 µM (active)
CCOC(OCC)P(=O)(O)CCCNCc1ccc(Cl)c(Cl)c1,12.9%,–
COc1ccc(/C=N/NC(=S)NC2CCS(=O)(=O)C2)cc1OC (stereo unspecified),-2.49%,–
Cc1ccc(S(=O)(=O)NC(=O)NN2C[C@H]3CCC[C@@H]3C2)cc1,-36.1% [at 25.6 µM],–
